Test [1] relates to Zika virus NS2B-NS3 protease (unlinked complex). The test is described as follows: Primary screen GU Rhodamine qHTS for Zika virus inhibitors: Unlinked NS2B-NS3 protease assay (AID 1347159). Further: nearly all actives have a fitted effect of over 60% in size. Further: potency means the concentration at half of the fitted maximal effect. The gist of the method:
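Noncovalent NS2B hydrophilic domain–NS3 protease domain complex (25 nM) preincubated 15 min at room temperature with compounds (up to 114 microM) in 10 mM Tris-HCl pH 8.0, 0.01% Tween 20; 1.5 microM Rhodamine110 substrate added, fluorescence change over 15 min fitted to Hill equation.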
(In qHTS, concentration-response curves come from the screen itself.)

For test [2], the system named is Zika virus NS2B-NS3 protease (linked construct). The test is described as follows: Primary screen NINDS Rhodamine qHTS for Zika virus inhibitors (AID 1347160). Further: nearly all actives have a fitted effect of over 55% in size. The gist of the method:
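Purified linked NS2B-NS3 protease (NS2B hydrophilic domain joined to NS3 protease by flexible linker), 25 nM in 10 mM Tris-HCl pH 8.0, 0.01% Tween 20. Compounds titrated, 15 min preincubation at room temperature; 1.5 microM Rhodamine110 substrate, FITC fluorescence change over 15 min.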

Inconclusive results are not listed. Entries that show only a call come without a potency. Calls of active or inactive are those of the source. The call rests on the fitted dose curve; in most records, active means well fitted inhibition curve with a large enough effect; inconclusive means small, poorly fitted or top-dose-only effect; inactive means no such curve, though single readings can be large or run the other way.

For `COC(=O)C1=C2Nc3ccccc3C23CCN2CCCC(C(C)O)(C1)C23` (stereo unspecified), the Potency entry in test [1] and in test [2] was “inactive” in each case.
As for `CC(C)C(CO)Nc1nc(Nc2cc(N)cc(Cl)c2)c2ncn(C(C)C)c2n1` (stereo unspecified), the Potency result in test [1] and in test [2] was “inactive” each time.
Regarding `COc1c2c(c(C)c3c1C(=O)OC3)OC1(C)CC(O)C(C(C)(C)O)C(C)(CCC(=O)O)C1C2` (stereo unspecified), the Potency entry in test [1] and in test [2] was “inactive” each time.
Turning to `C[C@]12C=C[C@@]3(CCC4[C@](C)(CO)CCC[C@@]4(C)C3CC1)C2` (stereo partly specified), the Potency in test [1] was 22.4 µM (active). For the same molecule, the Potency result in test [2] is “inactive”.
In the case of `O=C(Nc1nc2ccccc2n1CCc1ccccc1)c1ccccc1`, the Potency entry in test [1] and in test [2] was “inactive” in each case.
For the molecule `CC(C)(C)c1ccc(S(=O)(=O)NCc2ccc(C(=O)Nc3cccnc3)cc2)cc1`, the Potency result in test [1] and in test [2] was “inactive” in each case.
In the case of `COC1C(CO)OC(n2cnc3c(=O)[nH]cnc32)C1O` (stereo unspecified), the Potency result in test [1] and in test [2] was “inactive” each time.
Turning to `CS(=O)(=O)c1ccc(-c2nnc(/C=C/c3nnc(-c4ccc(C#N)cc4)o3)n2-c2ccccc2Cl)nc1`, the Potency result in test [1] and in test [2] was “inactive” throughout.
With `CC(=O)OC1CC2(C)C3=CCC4(C)C5C(O)C(O)C(C(C)C)C5(C)CCC4(C)C3CCC2C(C)(C)C1OC1OC(CO)C(O)C(O)C1O` (stereo unspecified), the Potency entry in test [1] and in test [2] was “inactive” in each case.
On to `CC1(c2nc3c(C(N)=O)cccc3[nH]2)CCCN1` (stereo unspecified), for which the Potency entry in test [1] and in test [2] was “inactive” throughout.
Turning to `COc1c2ccoc2cc2oc(CO[C@@H]3O[C@H](CO)[C@@H](O)[C@H](O)[C@H]3O)cc(=O)c12`, the Potency entry in test [1] and in test [2] was “inactive” throughout.
On to `COC1/C=C/C(C)(O)C(SCC(N)C(=O)O)CC(=O)OC(C)C(C)CC/C=C/1C` (stereo unspecified), for which the Potency entry in test [1] and in test [2] was “inactive” in each case.
Take `Cc1cccc(-c2[nH]c(Cc3cccc(C(N)=O)c3)nc2-c2ccc3nccnc3c2)n1`: the Potency result in test [1] and in test [2] was “inactive” each time.
In the case of `CCOc1ccc(S(=O)(=O)n2c(C)nc3ccccc32)cc1`, the Potency result in test [1] and in test [2] was “inactive” in each case.
`Cc1cccc(C)c1-n1c(=O)c2cnc(Nc3ccc(N4CCN(C)CC4)cc3)nc2n2c3ccccc3nc12`: the Potency result in test [1] and in test [2] was “inactive” each time.
Take `Cc1cc(C)c(Nc2ccnc(Nc3ccc(C#N)cc3)n2)c(C)c1`: the Potency result in test [1] and in test [2] was “inactive” in each case.
For the molecule `C=CC1(C)CC(OC(=O)/C(C)=C\COC(C)=O)C(C(=C)C(=O)O)C(O)C1C(=C)CO` (stereo unspecified), the Potency entry in test [1] and in test [2] was “inactive” in each case.
Regarding `O=C(OC[C@H]1O[C@H](O[C@]2(CO)O[C@H](CO)[C@@H](O)[C@@H]2O)[C@H](O)[C@@H](O)[C@@H]1O)c1ccccc1`, the Potency result in test [1] and in test [2] was “inactive” throughout.
Turning to `CCCC(=O)C1CCN(c2ncnc3c2CN(C(=O)c2ccc(-c4ccccc4)cc2)CC3)CC1`, the Potency result in test [1] and in test [2] was “inactive” each time.
For `COc1cccc(C(=O)N2CCN(C(=O)COc3cccc(C)c3)CC2)c1OC`, the Potency entry in test [1] and in test [2] was “inactive” each time.
`Cc1ccc(S(=O)(=O)n2ccc(-c3c(-c4ccc(Cl)cc4)noc3C)n2)cc1`: the Potency result in test [1] and in test [2] was “inactive” throughout.
In the case of `C/C=C/C=C/C(=O)N1CC[C@]23c4ccccc4N[C@H]4N(C)c5cccc6c5[C@@]42CCN([C@H]6C2OC2(C)C)[C@H]13` (stereo partly specified), the Potency entry in test [1] and in test [2] was “inactive” throughout.
Consider `CCC1C(=O)OC23C=C[C@@H]4C(C(=O)O)=CO[C@H](O[C@@H]12)[C@@H]43` (stereo partly specified), for which the Potency result in test [1] and in test [2] was “inactive” each time.
For `CC1CCC2C(C)(C)[C@@H](O)CC[C@]2(C)C12Cc1c(O)cc3c(c1O2)CN(C(CCC(=O)O)C(=O)O)C3=O` (stereo partly specified), the Potency result in test [1] and in test [2] was “inactive” each time.
For `CC(C)S(=O)(=O)NC[C@H](C)c1ccc(NC(=O)c2cc(F)cc(F)c2)cc1`, the Potency result in test [1] and in test [2] was “inactive” each time.
With `CNC(=S)NS(=O)(=O)c1cc(CCNC(=O)c2cc(Cl)ccc2OC)ccc1OC`, the Potency entry in test [1] and in test [2] was “inactive” each time.
Regarding `CC[C@H](C)[C@H](NC(=O)[C@H]([C@@H](C)CC)N(C)C(C)=O)C(=O)N[C@H](C(=O)N[C@@H](CC(C)C)C(=O)[C@@]1(C)CO1)[C@@H](C)O`, the Potency result in test [1] and in test [2] was “inactive” throughout.
Regarding `Nc1nc2c(ncn2[C@@H]2O[C@H](CO)[C@@H](O)[C@H]2O)c(=O)[nH]1`, the Potency entry in test [1] and in test [2] was “inactive” in each case.
Consider `CC(=O)C12OC(C)(C)OC1CC1C3CCC4=CC(=O)C=CC4(C)C3(F)C(O)CC12C` (stereo unspecified), for which the Potency result in test [1] and in test [2] was “inactive” throughout.
In the case of `COC(=O)C1=COC(OC2OC(CO)C(O)C(O)C2O)C2C1C=CC2(O)CO` (stereo unspecified), the Potency result in test [1] and in test [2] was “inactive” throughout.
With `COc1ccc(C2(O)c3ccccc3NC(=O)C2O)cc1` (stereo unspecified), the Potency result in test [1] and in test [2] was “inactive” each time.
Turning to `CC1(C)CC2C(O)c3cocc3CC(C)(O)C2C1` (stereo unspecified), the Potency entry in test [1] and in test [2] was “inactive” throughout.
Take `CN(C)c1nc(NC2CCC(NC(=O)c3ccc(F)c(F)c3)CC2)nc2ccccc12` (stereo unspecified): the Potency entry in test [1] and in test [2] was “inactive” throughout.

The values are drawn from PubChem BioAssay (NCATS).
